# Measurements: PubChem BioAssay (NCATS)
# “And” between values parts separate entries of the source, which are not always exact repeats. Equal entries are not always repeated. Results filed as inconclusive are left out. A call without a number means that no potency is given here. A number with no mark means an inactive call. The source made the active and inactive calls. Calls follow the shape of the dose curve; as a rule, active = well fitted curve in the direction sought with a large enough effect; inconclusive = small, poorly fitted or top-dose-only effect, or another doubt; inactive = no such curve, though single readings can be large; an effect the other way counts as inactive or inconclusive.
# Assays:
# HEK293 = assay: Cytotoxic Profiling of Annotated Libraries Using Quantitative High-Throughput Screening (AID 1296008); settings: Five cell lines viability, CellTiter-Glo ATP luminescence, 48-72 h; max response: hits give low values; also: nearly all actives have a fitted effect of over 60% in size
# How it was run: (§1)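 Compounds were pin-transferred onto cells and incubated 48 or 72 hr at 37 degree Celsius, 95% humidity. CellTiter-Glo was added, plates sat 10 min at room temperature, then ATP-coupled luminescence was imaged as the viability read-out.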
# HaCat [1] = assay: as above; settings: Five cell lines viability, CellTiter-Glo ATP luminescence, 48-72 h; max response: hits give low values
# How it was run: as §1
# KB-3-1 = assay: as above; settings: Five cell lines viability, CellTiter-Glo ATP luminescence, 48-72 h; max response: hits give low values
# How it was run: as §1
# NIH3T3 = assay: as above; settings: Five cell lines viability, CellTiter-Glo ATP luminescence, 48-72 h; max response: hits give low values
# How it was run: as §1
# MCC-13 = assay: qHTS assay to identify novel small-molecules to repurpose for Merkel cell carcinoma treatment (AID 1296009); settings: MCC and control cell lines, CellTiter-Glo viability, 72 h; series mostly up to 46 µM; also: nearly all actives have a fitted effect of over 60% in size
# How it was run: (§2)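 Cells exposed to NPC (8-point) and MIPE (11-point) compound dilutions for 72 hr at 37 degree celsius; viability read by CellTiter-Glo luminescence, normalized to no-cell and DMSO in-plate controls.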
# MKL-1 = assay: as above; settings: MCC and control cell lines, CellTiter-Glo viability, 72 h; series mostly up to 46 µM
# How it was run: as §2
# WaGa = assay: as above; settings: MCC and control cell lines, CellTiter-Glo viability, 72 h; series mostly up to 46 µM
# How it was run: as §2
# CASKI = assay: Primary qHTS to identify gynecologic anti-cancer compounds using libraries of approved drugs and bioactive compounds (AID 1345084); settings: Gynecologic cancer cell panel viability, ATPlite luminescence, 48 h; series mostly up to 57.5 µM; also: nearly all actives have a fitted effect of over 55% in size
# How it was run: (§3)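 Cytotoxicity screen measuring ATP content by luciferase luminescence. Each compound is applied at five concentrations for 48 h at 37 C with 5% CO2.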
# Es-2 = assay: as above; settings: Gynecologic cancer cell panel viability, ATPlite luminescence, 48 h; series mostly up to 57.5 µM
# How it was run: as §3
# HeLa = assay: as above; settings: Gynecologic cancer cell panel viability, ATPlite luminescence, 48 h; series mostly up to 57.5 µM
# How it was run: as §3
# Hek293T [2] = assay: as above; settings: Gynecologic cancer cell panel viability, ATPlite luminescence, 48 h, control line for the selectivity index; series mostly up to 57.5 µM
# How it was run: as §3
# JEG-3 = assay: as above; settings: Gynecologic cancer cell panel viability, ATPlite luminescence, 48 h; series mostly up to 57.5 µM
# How it was run: as §3
# HACAT [3] = assay: qHTS assay to identify novel small-molecules to repurpose for Merkel cell carcinoma treatment (AID 1296009); settings: MCC and control cell lines, CellTiter-Glo viability, 72 h; at 44.8 µM (top of the series) unless noted; also: nearly all actives have a fitted effect of over 60% in size
# How it was run: as §2
# MCC-26 = assay: as above; settings: MCC and control cell lines, CellTiter-Glo viability, 72 h; series mostly up to 46 µM
# How it was run: as §2
# UISO = assay: as above; settings: MCC and control cell lines, CellTiter-Glo viability, 72 h; series mostly up to 46 µM
# How it was run: as §2
# MKL-2 = assay: as above; settings: MCC and control cell lines, CellTiter-Glo viability, 72 h; series mostly up to 46 µM
# How it was run: as §2
# C33A = assay: Primary qHTS to identify gynecologic anti-cancer compounds using libraries of approved drugs and bioactive compounds (AID 1345084); settings: Gynecologic cancer cell panel viability, ATPlite luminescence, 48 h; series mostly up to 57.5 µM; also: nearly all actives have a fitted effect of over 55% in size
# How it was run: as §3
# CAOV3 = assay: as above; settings: Gynecologic cancer cell panel viability, ATPlite luminescence, 48 h; series mostly up to 57.5 µM
# How it was run: as §3
# HEK293T [4] = assay: qHTS assay to identify novel small-molecules to repurpose for Merkel cell carcinoma treatment (AID 1296009); settings: MCC and control cell lines, CellTiter-Glo viability, 72 h; at 44.8 µM (top of the series); also: nearly all actives have a fitted effect of over 60% in size
# How it was run: as §2
# Potency is read from the fitted curve at half-maximal effect.
smiles,measurement,setting,value
CN(C[C@@H]1COCCO1)S(=O)(=O)Nc1ccc2ccc3ncc(-c4cnn(C)c4)cc3c(=O)c2c1,Potency,HEK293,4.18 µM (active) and 6.51 µM (active)
same,Potency,HaCat [1],10.3 µM (active)
same,Potency,KB-3-1,7.43 µM (active)
same,Potency,NIH3T3,1.32 µM (active) and 8.2 µM (active)
same,Potency,MCC-13,inactive
same,Potency,MKL-1,inactive
same,Potency,WaGa,inactive
same,Potency,CASKI,inactive
same,Potency,Es-2,inactive
same,Potency,HeLa,12.6 µM (active)
same,Potency,Hek293T [2],inactive
same,Potency,JEG-3,inactive
O=C(O)CCC1CCC(c2cc(F)ccc2F)(S(=O)(=O)c2ccc(Cl)cc2)CC1 (centres undefined),max response,HEK293,-15.1%
same,outcome,HaCat [1],inactive
same,outcome,KB-3-1,inactive
same,outcome,HACAT [3],inactive
same,Potency,MCC-13,inactive
same,Potency,MCC-26,inactive
same,Potency,MKL-1,inactive
same,Potency,UISO,inactive
CC(C)n1nc(-c2ccc3oc(N)nc3c2)c2c(N)ncnc21,Potency,HEK293,1.7 nM (active) and 82 nM (active)
same,Potency,HaCat [1],3.26 µM (active)
same,Potency,KB-3-1,7.4 nM (active) and 116 nM (active)
same,Potency,NIH3T3,5.3 nM (active) and 259 nM (active)
same,Potency,UISO,0.0264 µM (active)
same,Potency,CASKI,2.24 µM (active)
same,Potency,HeLa,12.6 µM (active)
same,Potency,Hek293T [2],0.316 µM (active)
CC(C)(C)OC(=O)N[C@H]1CCCCCC=C[C@@H]2C[C@@]2(C(=O)NS(=O)(=O)C2CC2)NC(=O)[C@@H]2C[C@@H](OC(=O)N3Cc4cccc(F)c4C3)CN2C1=O,max response,HEK293,3.03%
same,max response,HaCat [1],-10.7%
same,max response,KB-3-1,5.38%
same,Potency,MCC-13,inactive
same,Potency,MCC-26,inactive
same,Potency,MKL-1,inactive
same,Potency,MKL-2,inactive
same,Potency,UISO,inactive
same,Potency,WaGa,inactive
same,Potency,C33A,inactive
same,Potency,CAOV3,inactive
same,Potency,CASKI,inactive
same,Potency,Es-2,inactive
same,Potency,HeLa,inactive
same,Potency,Hek293T [2],inactive
same,Potency,JEG-3,inactive
COc1cc(N2CCC(N3CCN(C)CC3)CC2)ccc1Nc1ncnc(Nc2ccccc2S(=O)(=O)C(C)C)n1,Potency,HEK293,14.6 µM (active)
same,Potency,HaCat [1],7.31 µM (active)
same,Potency,KB-3-1,8.33 µM (active)
same,Potency,NIH3T3,3.32 µM (active) and 3.66 µM (active)
same,Potency,MKL-2,inactive
same,Potency,WaGa,inactive
same,Potency,HeLa,10 µM (active)
same,Potency,JEG-3,inactive
CCn1cc(C(=O)O)c(=O)c2ccc(C)nc21,outcome,HEK293,inactive
same,outcome,HaCat [1],inactive
same,max response,KB-3-1,-12% and -6.11%
same,outcome,HACAT [3],inactive
same,outcome,HEK293T [4],inactive
same,Potency,MCC-13,inactive
same,Potency,MCC-26,inactive
same,Potency,MKL-1,inactive
same,Potency,MKL-2,inactive
same,Potency,UISO,inactive
same,Potency,WaGa,inactive
same,Potency,C33A,inactive
same,Potency,CAOV3,inactive
same,Potency,CASKI,inactive
same,Potency,Es-2,inactive
same,Potency,HeLa,inactive
same,Potency,Hek293T [2],inactive
same,Potency,JEG-3,inactive
CCN(CC)C(=O)c1ccc(O)c(OC)c1,max response,HEK293,-4.79%
same,outcome,HaCat [1],inactive
same,max response,KB-3-1,2.39% and -3.02%
same,outcome,HACAT [3],inactive
same,Potency,MCC-13,inactive
same,Potency,MCC-26,inactive
same,Potency,MKL-1,inactive
same,Potency,MKL-2,inactive
same,Potency,UISO,inactive
same,Potency,WaGa,inactive
same,Potency,C33A,inactive
same,Potency,CAOV3,inactive
same,Potency,CASKI,inactive
same,Potency,Es-2,inactive
same,Potency,HeLa,inactive
same,Potency,Hek293T [2],inactive
same,Potency,JEG-3,inactive
CC(C)NCC(O)COc1cccc2[nH]ccc12 (centres undefined),max response,HEK293,-23%
same,max response,HaCat [1],-22.9% and 1.98%
same,max response,KB-3-1,13.5% and 2.02%
same,max response,NIH3T3,-7.28% and 1.44%
same,Potency,MCC-13,inactive
same,Potency,MKL-1,inactive
same,Potency,MKL-2,inactive
same,Potency,UISO,inactive
same,Potency,WaGa,inactive
same,Potency,C33A,inactive
same,Potency,CASKI,inactive
same,Potency,Es-2,inactive
same,Potency,HeLa,inactive
same,Potency,Hek293T [2],inactive
same,Potency,JEG-3,inactive
CC(C)(C)NC(=O)Nc1cccc(Nc2ncc(F)c(NC(C)(C)CO)n2)c1,Potency,HEK293,11.8 µM (active)
same,Potency,HaCat [1],10.5 µM (active) and 16.4 µM (active)
same,Potency,KB-3-1,18.7 µM (active) and 20.6 µM (active)
same,Potency,MCC-13,inactive
same,Potency,MCC-26,inactive
same,Potency,MKL-2,inactive
same,Potency,UISO,inactive
same,Potency,C33A,inactive
same,Potency,CASKI,inactive
same,Potency,Es-2,inactive
same,Potency,Hek293T [2],inactive
same,Potency,JEG-3,inactive
Cc1nc(N)sc1-c1ccnc(Nc2ccc(N3CCOCC3)cc2)n1,Potency,HEK293,10.5 µM (active) and 7.31 µM (active)
same,Potency,HaCat [1],18.7 µM (active) and 1.16 µM (active)
same,Potency,KB-3-1,1.66 µM (active) and 1.64 µM (active)
same,Potency,NIH3T3,11.8 µM (active) and 1.84 µM (active)
same,Potency,MCC-26,inactive
same,Potency,MKL-2,inactive
same,Potency,Es-2,10 µM (active)
same,Potency,HeLa,2.51 µM (active)
CN1CCN(CCOc2cc(OC3CCOCC3)c3c(Nc4c(Cl)ccc5c4OCO5)ncnc3c2)CC1,Potency,HEK293,26.4 µM (active) and 16.4 µM (active)
same,Potency,HaCat [1],3.32 µM (active) and 366 nM (active)
same,max response,KB-3-1,2.81% and -8.03%
same,Potency,NIH3T3,1.66 µM (active) and 651 nM (active)
same,Potency,MKL-1,inactive
same,Potency,MKL-2,inactive
same,Potency,UISO,inactive
same,Potency,WaGa,inactive
same,Potency,Es-2,inactive
same,Potency,HeLa,inactive
same,Potency,Hek293T [2],inactive
same,Potency,JEG-3,inactive
